According to PubChem BioAssay (NCATS):
Where “and” joins values, the source holds several entries; their conditions need not be identical. Equal values may be shown once. Values without a mark were called inactive. Inconclusive results are not listed. Calls of active or inactive are those of the source.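 Rule for the calls, unless noted: active = compounds whose dose series gives a full or clear partial fitted curve of increased nuclear translocation; inconclusive = weak partial curve or effect only at the top dose; inactive = no dose-dependent translocation response.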

Test system: not listed separately
Experiment: Stat Signaling Pathway (AID 446; active = well fitted curve in either direction with a large enough effect, not every such curve was filed as active;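 note: ME-180 cervical cancer cells given 40 pM IL-6 alongside compound; SIE-controlled beta-lactamase reporter measured as 460/530 nm FRET emission ratio; % is set by controls: 0 for no effect and ±100 for the full control effect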)
Details: ME-180 (cervical carcinoma) SIE beta-lactamase reporter, IL-6 stimulated, 5 h; series mostly up to 17.2 µM; activity, negative = inhibition: at the top concentration
Outline: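 IL-6/STAT signaling read in ME-180 cells via an SIE beta-lactamase reporter. Stimulus was 40 pM IL-6 (its AC50) for 5 hrs, so both activation and inhibition register.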
With `FC(F)(F)c1ccccc1-n1ccnc1` the “activity, negative = inhibition” value was -5.1% [at 38 µM].
For `CCN(CC)CCNC(=O)c1ccc(NC(C)=O)cc1`, the “activity, negative = inhibition” value was -7.95%.
In the case of `C[C@]12C=CC(=O)C=C1CC[C@H]1[C@@H]3C[C@@H](O)[C@](O)(C(=O)CO)[C@@]3(C)C[C@H](O)[C@@]12F`, the “activity, negative = inhibition” value is reported as -4.63%.
For `COc1ccc(CCN(C)CCCC(C#N)(c2cc(OC)c(OC)c(OC)c2)C(C)C)cc1OC` (stereo unspecified), the “activity, negative = inhibition” value was -1.39%.
For `OC(CCN1CCCCC1)(c1ccccc1)C1CCCCC1` (stereo unspecified), the “activity, negative = inhibition” value was -4.75%.
With `CC(C)(C)NCC(O)c1cc(O)cc(O)c1` (stereo unspecified) the “activity, negative = inhibition” value was 6.84%.
For `CCCN(CCC)C(=O)C(CCC(=O)O)NC(=O)c1ccccc1` (stereo unspecified), the “activity, negative = inhibition” value was 3.85%.
In the case of `COCCCC/C(=N\OCCN)c1ccc(C(F)(F)F)cc1`, the “activity, negative = inhibition” value is reported as 1.59%.
For `O=C(CCNNC(=O)c1ccncc1)NCc1ccccc1`, the outcome was “inactive”.
In the case of `CC(=O)Nc1nnc(S(N)(=O)=O)s1`, the outcome is reported as “inactive”.
In the case of `CCOC(=O)c1cnc2c(cnn2CC)c1NN=C(C)C`, the “activity, negative = inhibition” value is reported as -6.68% [at 38 µM].
For `CC1=NS(=O)(=O)c2cc(Cl)ccc2N1`, the outcome was “inactive”.
With `Brc1c(NC2=NCCN2)ccc2nccnc12` the outcome was “inactive”.
With `CO[C@@]1(NC(=O)CSCC#N)C(=O)N2C(C(=O)O)=C(CSc3nnnn3C)CS[C@@H]21` the “activity, negative = inhibition” value was -3.71%.
With `CC(C)[N+](C)(CCOC(=O)C1c2ccccc2Oc2ccccc21)C(C)C` the outcome was “inactive”.
With `CC(=O)OC(C)C[N+](C)(C)C` (stereo unspecified) the “activity, negative = inhibition” value was -6.19%.
For `C=CCc1ccccc1OCC(O)CNC(C)C` (stereo unspecified), the “activity, negative = inhibition” value was 17.1%.
In the case of `CC(=O)OCC1=C(C(=O)O)N2C(=O)[C@@H](NC(=O)Cc3cccs3)[C@H]2SC1`, the “activity, negative = inhibition” value is reported as -9.58%.
For `COc1cc(C(=O)OCCCN2CCCN(CCCOC(=O)c3cc(OC)c(OC)c(OC)c3)CC2)cc(OC)c1OC`, the outcome was “inactive”.

Target: Glucocorticoid receptor (Homo sapiens) (UniProt P04150)
Sequence (P04150 whole entry, looked up): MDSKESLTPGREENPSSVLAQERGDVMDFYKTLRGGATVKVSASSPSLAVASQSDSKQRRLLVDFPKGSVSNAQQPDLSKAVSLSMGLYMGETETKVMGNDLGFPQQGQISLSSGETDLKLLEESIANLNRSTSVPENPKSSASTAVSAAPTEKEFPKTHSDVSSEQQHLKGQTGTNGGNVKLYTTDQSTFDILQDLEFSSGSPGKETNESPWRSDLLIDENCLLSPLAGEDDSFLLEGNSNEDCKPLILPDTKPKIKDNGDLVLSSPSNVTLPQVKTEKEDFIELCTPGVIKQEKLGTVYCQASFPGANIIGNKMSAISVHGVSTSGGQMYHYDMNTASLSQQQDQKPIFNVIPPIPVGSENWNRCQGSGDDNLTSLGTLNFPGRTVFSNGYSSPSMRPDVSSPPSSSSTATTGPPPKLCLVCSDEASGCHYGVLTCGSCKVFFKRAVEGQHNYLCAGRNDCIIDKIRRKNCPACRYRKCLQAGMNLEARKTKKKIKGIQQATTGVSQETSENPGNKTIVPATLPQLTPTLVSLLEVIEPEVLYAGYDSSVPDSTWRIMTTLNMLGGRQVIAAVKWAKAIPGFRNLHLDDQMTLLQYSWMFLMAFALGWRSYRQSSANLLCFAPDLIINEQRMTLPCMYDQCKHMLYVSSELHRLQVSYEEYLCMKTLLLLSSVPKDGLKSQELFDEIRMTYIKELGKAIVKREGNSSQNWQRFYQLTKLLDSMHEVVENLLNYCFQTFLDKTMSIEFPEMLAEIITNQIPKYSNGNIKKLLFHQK
Experiment: GR-GFP Redistribution (AID 450); note: potency is the fitted concentration of half-maximal effect
Details: U2OS GR-GFP nuclear translocation, laser cytometry, 2 h
With `C[C@]12CCC(=O)C=C1CC[C@@H]1[C@@H]2C(=O)C[C@@]2(C)[C@H]1CC[C@]2(O)C(=O)CO` the Potency was 0.818 µM (active).
With `COCCOC(=O)C1=C(C)NC(C)=C(C(=O)OC(C)C)C1c1cccc([N+](=O)[O-])c1` (stereo unspecified) the Potency was over 20.6 µM.
Work on `CN(C)[C@@H]1C(=O)C(C(N)=O)=C(O)[C@@]2(O)C(=O)C3=C(O)c4c(O)ccc(Cl)c4[C@@H](O)[C@H]3C[C@@H]12` yielded a Potency of over 20.6 µM.
Work on `CCOC(=O)C1=C(C)NC(C)=C(C(=O)OC)C1c1cccc(Cl)c1Cl` (stereo unspecified) yielded a Potency of over 20.6 µM.
Compound `CCN1CCc2nc(N)oc2CC1` has a Potency of over 46 µM.
In the case of `Cc1nc2ccccn2c(=O)c1CCN1CCC(C(=O)c2ccc(F)cc2)CC1`, the Potency is reported as > 46 µM and > 20.6 µM.
In the case of `CC1=C(C)C(=O)C(CCCCC#CCCCC#CCO)=C(C)C1=O`, the Potency is reported as > 46 µM and > 20.6 µM.
With `C[C@]12CCC(=O)C=C1CC[C@@H]1[C@@H]2CC[C@@]2(C)[C@H]1CC[C@]2(O)C(=O)CO` the Potency was 0.0458 µM (active).
Work on `COCCc1ccc(OCC(O)CNC(C)C)cc1` (stereo unspecified) yielded a Potency of over 20.6 µM.
In the case of `CN(C)CCN(Cc1cccs1)c1ccccn1`, the Potency is reported as > 46 µM and > 20.6 µM.
With `COc1ccc2c(c1OC)C(=O)O[C@@H]2[C@H]1c2c(cc3c(c2OC)OCO3)CCN1C` the Potency was > 46 µM and > 20.6 µM.
`COCC(=O)O[C@]1(CCN(C)CCCc2nc3ccccc3[nH]2)CCc2cc(F)ccc2[C@@H]1C(C)C` showed a Potency of over 46 µM.
`Fc1ccc(C(c2ccc(F)cc2)N2CCN(C/C=C/c3ccccc3)CC2)cc1` gave a Potency of over 20.6 µM.
`FC(F)(F)c1ccccc1-n1ccnc1` showed a Potency of over 46 µM.
For `CCN(CC)CCNC(=O)c1ccc(NC(C)=O)cc1`, the Potency was > 46 µM and > 20.6 µM.
With `C[C@]12C=CC(=O)C=C1CC[C@H]1[C@@H]3C[C@@H](O)[C@](O)(C(=O)CO)[C@@]3(C)C[C@H](O)[C@@]12F` the Potency was 0.148 µM (active).
In the case of `COc1ccc(CCN(C)CCCC(C#N)(c2cc(OC)c(OC)c(OC)c2)C(C)C)cc1OC` (stereo unspecified), the Potency is reported as over 20.6 µM.
With `CCCN(CCC)C(=O)C(CCC(=O)O)NC(=O)c1ccccc1` (stereo unspecified) the Potency was over 20.6 µM.
Work on `COCCCC/C(=N\OCCN)c1ccc(C(F)(F)F)cc1` yielded a Potency of over 20.6 µM.
With `O=C(CCNNC(=O)c1ccncc1)NCc1ccccc1` the Potency was > 46 µM and > 20.6 µM.
In the case of `CC(=O)Nc1nnc(S(N)(=O)=O)s1`, the Potency is reported as > 46 µM and > 20.6 µM.
For `CC1=NS(=O)(=O)c2cc(Cl)ccc2N1`, the Potency was > 46 µM and > 20.6 µM.
